Where “and” joins values, the source holds several entries; their conditions need not be identical. Equal entries are not always repeated. Calls of active or inactive are those of the source. A call without a number means that no potency is given here. Unless noted, calls follow the shape of the full dose curve.
Test system: not listed separately
Experiment: qHTS assay to identify small molecule antagonists of the thyroid receptor (TR) signaling pathway (AID 743065; active = well fitted inhibition curve with a large enough effect in the repeat runs; inconclusive = weak or mixed curves; inactive = no such curve, though single readings can be large or run the other way; also: nearly all actives have a fitted effect of over 55% in size)
Conditions: GH3.TRE-Luc, T3-stimulated luciferase inhibition, 23.5 h; series mostly up to 70.3 µM
Outline: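 GH3.TRE-Luc rat pituitary cells (two TREs driving luciferase) were dosed with compound, then stimulated with 1 nM T3 (final) for 23.5 h at 37 C. ONE-Glo luminescence was the read-out, with CellTiter-Fluor fluorescence as the cytotoxicity counter-screen.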
Potency is read from the fitted curve at half-maximal effect.

Q: Which Potency does the source give for O=C1OC(CN2CCOCC2)CN1/N=C/c1ccc([N+](=O)[O-])o1 (configuration not stated) here?
A: inactive

Q: With C=CC(=O)OCCOCCOC(=O)C=C as the compound, how does the Potency read?
A: 68.9 µM (active)

Q: With CC(COCCO)OCCO (configuration not stated) as the compound, how does the Potency read?
A: inactive

Q: For Cc1cccc(C)c1NC(=O)CN(CC(=O)O)CC(=O)O, which Potency is on record?
A: inactive

Q: Which Potency does the source give for CCCCC(CC)COC(=O)COc1ccc(Cl)cc1Cl (configuration not stated) here?
A: inactive

Q: For OCc1cc(C(O)CNCCCCCCOCCCCc2ccccc2)ccc1O (configuration not stated), which Potency is on record?
A: 10.6 µM (active) and 8.41 µM (active)

Q: Which Potency does the source give for COc1ccc(S(=O)(=O)N2C(=O)[C@@](c3ccccc3OC)(N3C[C@H](O)C[C@H]3C(=O)N(C)C)c3cc(Cl)ccc32)c(OC)c1 here?
A: 68.6 µM (active)

Q: Which Potency does the source give for CCCCCCCCCCCc1ccccc1 here?
A: inactive

Q: For N=c1ccn2c(n1)O[C@H]1[C@H](O)[C@@H](CO)O[C@H]12, which Potency is on record?
A: 531 nM (active) and 545 nM (active)

Q: With CCOC(=O)NCCOc1ccc(Oc2ccccc2)cc1 as the compound, how does the Potency read?
A: inactive

Q: With Nc1ccccc1S(=O)(=O)c1ccccc1 as the compound, how does the Potency read?
A: inactive

Q: For CC(C)=CCC/C(C)=C/CC/C(C)=C/CO, which Potency is on record?
A: 61.1 µM (active)

Q: Which Potency does the source give for CCCCO here?
A: inactive

Q: Which Potency does the source give for O=C(O)C(S)C(S)C(=O)O (configuration not stated) here?
A: 11.9 µM (active)

Q: With COc1cc(Cl)ccc1Oc1ccc(Cl)cc1Cl as the compound, how does the Potency read?
A: 52.9 µM (active)

Q: For COC(C)(C)CCO, which Potency is on record?
A: inactive

Q: Which Potency does the source give for C=C(C)C(=O)OCCO here?
A: inactive

Q: Which Potency does the source give for C/C=C/C=C/CO here?
A: inactive

Q: With CN1CCN(C(c2ccccc2)c2ccccc2)CC1 as the compound, how does the Potency read?
A: inactive

Q: With CCCOC(C(=O)OC1CCN(C)CC1)(c1ccccc1)c1ccccc1 as the compound, how does the Potency read?
A: 26.6 µM (active)

Q: With NCC(=O)O as the compound, how does the Potency read?
A: inactive

Q: With CCCCc1nc2cccnc2n1Cc1ccc(-c2ccccc2-c2nnn[nH]2)cc1 as the compound, how does the Potency read?
A: inactive

Q: For C=CC(=O)OCCOc1ccccc1, which Potency is on record?
A: 54.4 µM (active)

Q: For O=C(OCCCCCCOC(=O)c1ccccc1)c1ccccc1, which Potency is on record?
A: inactive

Q: Which Potency does the source give for Nc1ncn([C@H]2C[C@H](O)[C@@H](CO)O2)c(=O)n1 here?
A: inactive

Q: For COc1ccc(C(=O)Nc2nc3ccccc3c(NCc3ccccc3)c2C#N)cc1, which Potency is on record?
A: inactive

Q: With O=[N+]([O-])c1cccc(S(=O)(=O)O)c1 as the compound, how does the Potency read?
A: inactive

Test system: thyroid hormone receptor (rat, GH3 cells)
Experiment: qHTS assay to identify small molecule agonists of the thyroid receptor (TR) signaling pathway (AID 743066)
Conditions: GH3.TRE-Luc cells, TR agonist luciferase, 24 h; series mostly up to 83.9 µM

Q: Which Potency does the source give for O=C1OC(CN2CCOCC2)CN1/N=C/c1ccc([N+](=O)[O-])o1 (configuration not stated) here?
A: inactive

Q: With C=CC(=O)OCCOCCOC(=O)C=C as the compound, how does the Potency read?
A: inactive

Q: For CC(COCCO)OCCO (configuration not stated), which Potency is on record?
A: inactive

Q: Which Potency does the source give for Cc1cccc(C)c1NC(=O)CN(CC(=O)O)CC(=O)O here?
A: inactive

Q: With CN(Cc1ccc(C(C)(C)C)cc1)Cc1cccc2ccccc12 as the compound, how does the Potency read?
A: inactive

Q: Which Potency does the source give for CCCCC(CC)COC(=O)COc1ccc(Cl)cc1Cl (configuration not stated) here?
A: inactive

Q: With CNC(=O)CN(CCN(CCN(CC(=O)[O-])CC(=O)NC)CC(=O)[O-])CC(=O)[O-].O.[Gd+3] as the compound, how does the Potency read?
A: inactive

Q: For c1ccc(CNCCNCc2ccccc2)cc1, which Potency is on record?
A: inactive

Q: For CCC(C)c1cc(C(C)(C)C)c(O)c(C(C)(C)C)c1 (configuration not stated), which Potency is on record?
A: 10.7 µM (active)

Q: With C[C@@H]1C[C@H]2O[C@@]3(O[C@@H]2C(C)(C)O)[C@H](O)[C@@]2(C)[C@@H]4CC[C@H]5C(C)(C)[C@@H](O[C@@H]6OC[C@@H](O)[C@H](O)[C@H]6O)CC[C@@]56C[C@@]46CC[C@]2(C)[C@@H]13 as the compound, how does the Potency read?
A: inactive

Q: For CCCCCCCCCCCc1ccccc1, which Potency is on record?
A: inactive

Q: With N=c1ccn2c(n1)O[C@H]1[C@H](O)[C@@H](CO)O[C@H]12 as the compound, how does the Potency read?
A: inactive

Q: For CCOC(=O)NCCOc1ccc(Oc2ccccc2)cc1, which Potency is on record?
A: inactive

Q: With Nc1ccccc1S(=O)(=O)c1ccccc1 as the compound, how does the Potency read?
A: inactive

Q: With CC(C)=CCC/C(C)=C/CC/C(C)=C/CO as the compound, how does the Potency read?
A: inactive

Q: For CCCCO, which Potency is on record?
A: inactive

Q: Which Potency does the source give for O=C(O)C(S)C(S)C(=O)O (configuration not stated) here?
A: inactive

Q: For COc1cc(Cl)ccc1Oc1ccc(Cl)cc1Cl, which Potency is on record?
A: inactive

Q: For COC(C)(C)CCO, which Potency is on record?
A: inactive

Q: For C=C(C)C(=O)OCCO, which Potency is on record?
A: inactive

Q: Which Potency does the source give for CCCCCCCCCCCCCCCCOS(=O)(=O)O here?
A: inactive

Q: With C/C=C/C=C/CO as the compound, how does the Potency read?
A: inactive

Q: Which Potency does the source give for CN1CCN(C(c2ccccc2)c2ccccc2)CC1 here?
A: inactive

Q: For NCC(=O)O, which Potency is on record?
A: inactive

Q: With CCCCc1nc2cccnc2n1Cc1ccc(-c2ccccc2-c2nnn[nH]2)cc1 as the compound, how does the Potency read?
A: inactive

Q: Which Potency does the source give for C=CC(=O)OCCOc1ccccc1 here?
A: inactive

Q: For O=C(OCCCCCCOC(=O)c1ccccc1)c1ccccc1, which Potency is on record?
A: inactive

Q: For Nc1ncn([C@H]2C[C@H](O)[C@@H](CO)O2)c(=O)n1, which Potency is on record?
A: 3.35 µM (active)

Q: With COc1ccc(C(=O)Nc2nc3ccccc3c(NCc3ccccc3)c2C#N)cc1 as the compound, how does the Potency read?
A: inactive

Q: With O=[N+]([O-])c1cccc(S(=O)(=O)O)c1 as the compound, how does the Potency read?
A: inactive

Target: Estrogen receptor (Homo sapiens) (UniProt P03372)
Sequence (P03372 whole entry, looked up): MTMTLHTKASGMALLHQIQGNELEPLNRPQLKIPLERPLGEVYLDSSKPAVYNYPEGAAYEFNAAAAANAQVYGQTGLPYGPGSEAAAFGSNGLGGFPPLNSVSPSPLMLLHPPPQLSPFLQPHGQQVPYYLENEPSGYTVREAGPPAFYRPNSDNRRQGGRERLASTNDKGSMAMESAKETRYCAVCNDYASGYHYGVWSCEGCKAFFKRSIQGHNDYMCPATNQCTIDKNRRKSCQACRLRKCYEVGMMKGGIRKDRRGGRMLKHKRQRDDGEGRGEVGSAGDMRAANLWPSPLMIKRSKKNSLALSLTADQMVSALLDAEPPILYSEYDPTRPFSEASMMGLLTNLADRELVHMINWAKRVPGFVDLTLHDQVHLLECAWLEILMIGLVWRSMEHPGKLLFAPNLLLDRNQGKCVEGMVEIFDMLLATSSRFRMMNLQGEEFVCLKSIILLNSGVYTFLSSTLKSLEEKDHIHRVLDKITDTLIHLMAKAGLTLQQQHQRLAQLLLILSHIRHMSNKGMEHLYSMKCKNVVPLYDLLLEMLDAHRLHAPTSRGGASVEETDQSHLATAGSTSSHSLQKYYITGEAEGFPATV
Experiment: qHTS assay to identify small molecule antagonists of the estrogen receptor alpha (ER-alpha) signaling pathway (AID 743069; active = well fitted curve in the direction sought with a large enough effect in the signal ratio in the repeat runs, not every such curve was filed as active; inconclusive = weak or mixed curves, or effect the other way; inactive = no such curve, though single readings can be large or run the other way; the % refers to the signal ratio)
Conditions: HEK293 ER-alpha-UAS-bla, beta-lactamase ratio, antagonist mode; series mostly up to 69.4 µM
Outline: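 In this cell-based reporter format, GripTite HEK293 cells harbouring ER-alpha-UAS-bla were grown overnight with 2% charcoal-stripped FBS, dosed with DMSO-dissolved compounds, then challenged with 17beta-estradiol. After 18 hr at 37C, beta-lactamase activity was detected by FRET fluorescence.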

Q: Which Potency does the source give for O=C1OC(CN2CCOCC2)CN1/N=C/c1ccc([N+](=O)[O-])o1 (configuration not stated) here?
A: inactive

Q: Which Potency does the source give for C=CC(=O)OCCOCCOC(=O)C=C here?
A: 61.9 µM [inconclusive] (active)

Q: Which Potency does the source give for CN(Cc1ccc(C(C)(C)C)cc1)Cc1cccc2ccccc12 here?
A: inactive

Q: Which Potency does the source give for CCCCC(CC)COC(=O)COc1ccc(Cl)cc1Cl (configuration not stated) here?
A: inactive

Q: Which Potency does the source give for CNC(=O)CN(CCN(CCN(CC(=O)[O-])CC(=O)NC)CC(=O)[O-])CC(=O)[O-].O.[Gd+3] here?
A: inactive

Q: With c1ccc(CNCCNCc2ccccc2)cc1 as the compound, how does the Potency read?
A: inactive

Q: For OCc1cc(C(O)CNCCCCCCOCCCCc2ccccc2)ccc1O (configuration not stated), which Potency is on record?
A: inactive

Q: With C[C@@H]1C[C@H]2O[C@@]3(O[C@@H]2C(C)(C)O)[C@H](O)[C@@]2(C)[C@@H]4CC[C@H]5C(C)(C)[C@@H](O[C@@H]6OC[C@@H](O)[C@H](O)[C@H]6O)CC[C@@]56C[C@@]46CC[C@]2(C)[C@@H]13 as the compound, how does the Potency read?
A: inactive

Q: For COc1ccc(S(=O)(=O)N2C(=O)[C@@](c3ccccc3OC)(N3C[C@H](O)C[C@H]3C(=O)N(C)C)c3cc(Cl)ccc32)c(OC)c1, which Potency is on record?
A: 43.6 µM [inconclusive] (active)

Q: Which Potency does the source give for CC1=CC[C@H](C(C)C)C=C1 here?
A: inactive

Q: With CCCCCCCCCCCc1ccccc1 as the compound, how does the Potency read?
A: inactive

Q: With N=c1ccn2c(n1)O[C@H]1[C@H](O)[C@@H](CO)O[C@H]12 as the compound, how does the Potency read?
A: inactive

Q: With CCOC(=O)NCCOc1ccc(Oc2ccccc2)cc1 as the compound, how does the Potency read?
A: 38.9 µM [inhibitor] (active)

Q: For CCN(CC)CCOC(=O)C(c1ccccc1)C1CCCCC1 (configuration not stated), which Potency is on record?
A: inactive

Q: With C=C(C)C(=O)OCCO as the compound, how does the Potency read?
A: inactive

Q: With CCCCCCCCCCCCCCCCOS(=O)(=O)O as the compound, how does the Potency read?
A: inactive

Q: Which Potency does the source give for CN1CCN(C(c2ccccc2)c2ccccc2)CC1 here?
A: inactive

Q: For CCCOC(C(=O)OC1CCN(C)CC1)(c1ccccc1)c1ccccc1, which Potency is on record?
A: inactive

Q: With NCC(=O)O as the compound, how does the Potency read?
A: inactive

Q: With O=C(OCCCCCCOC(=O)c1ccccc1)c1ccccc1 as the compound, how does the Potency read?
A: inactive
